Experimental data taken from ChEMBL document CHEMBL1157539, “Thousands of chemical starting points for antimalarial lead identification” (Nature, 2010).

Test system: HepG2
Experiment: GSK_TCMDC: Percent inhibition of human HepG2 cell line. Test compounds present at 10uM.
Type: functional

Going from O=C(Nc1ccc(CCNCc2ccccc2)cc1)Nc1ccc(OC(F)(F)F)cc1.O=C(O)C(F)(F)F to O=C(O)C(F)(F)F.c1ccc(CCNc2ccnc(Nc3ccc4[nH]nnc4c3)n2)cc1, the Inhibition rises from 0% to 33%.

For Cc1sc(CNCCCNc2cc(=O)c3ccccc3[nH]2)cc1Br, the Inhibition was 12%.
